Hits are enriched below; roughly 4.3% of the tested compounds scored in any of these assays.
BoNT-A LC inh2 – inhibitors of Botulinum neurotoxin A light chain protease; inhibition, % at 10 µM; actives 0.17% (n = 360,000); multiplex microsphere protease substrate cleavage, flow cytometry
Anthrax LF prot – inhibitors of Bacillus anthracis lethal factor protease. P15917. multiplex microsphere protease cleavage assay, LF. inhibition, % at 10 µM. actives 0.12% (n = 360,000). AID 588501
Autofluor counter – counter-screen for toxin protease inhibitors: compound fluorescence; compound autofluorescence counterscreen, microsphere flow cytometry; active compounds read high; actives 3.1% (n = 360,000); AID 624483; fluorescence intensity (no concentration beside the values); in the data active means fluorescence intensity above about 16000; inconclusive means no clear call, values can overlap the other calls
MazF activator – activators of E. coli MazEF toxin-antitoxin RNase | P0AE70 | FAM/BHQ RNA-DNA oligo cleavage fluorescence, 5 h | activation, % at 20 µM | actives 0.32% (n = 350,000); in the data active means activation above about 50%
Target sequence (P0AE70 whole entry, looked up): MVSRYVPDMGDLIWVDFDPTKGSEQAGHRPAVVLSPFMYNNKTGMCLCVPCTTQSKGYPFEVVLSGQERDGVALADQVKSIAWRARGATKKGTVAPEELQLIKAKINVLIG
PfHsp40 rescue – restores yeast growth despite PfHsp40 toxicity; S. cerevisiae expressing PfHsp40, growth rescue, ATP luminescence; growth rescue, % at 12.5 µM; actives 0.68% (n = 340,000); in the data active means growth rescue above about 28%, passing the limit was not always enough; inconclusive means no clear call, values can overlap the other calls;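 further: yeast W303a lacking pdr1 and pdr3 grown in galactose medium; growth measured after three days at 30 °C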
BoNT F protease – inhibitors of Botulinum neurotoxin F light chain protease | Multiplex microsphere protease cleavage assay, flow cytometry | inhibition, % at 10 µM | actives 0.22% (n = 360,000) | AID 588497; in the data active means inhibition above about 35%, passing the limit was not always enough; inconclusive means no clear call, values can overlap the other calls
A number is an active result; - = inactive; ? = inconclusive; . = not tested or not shown. Unless noted, no stated cut-off is given here; in the data, active means inhibition above about 30%; inconclusive means no clear call, values can overlap the other calls; inactive means below that.

SMILES	BoNT-A LC inh2	Anthrax LF prot	Autofluor counter	MazF activator	PfHsp40 rescue	BoNT F protease
COc1cccc(N2CN(CCc3ccccc3)CNC2=S)c1	-	?	-	-	.	49.5
COc1ccc(CNC(=O)/C=C/c2cc([N+](=O)[O-])ccc2OC(F)F)cc1OC	?	-	18771	-	-	-
CN(C(=O)COC(=O)Cn1c(C(F)(F)F)nc2ccccc21)c1c(N)n(Cc2ccccc2)c(=O)[nH]c1=O	-	-	?	-	-	-
CC(=O)Nc1cccc(OCC(=O)NS(=O)(=O)c2ccc(C)cc2)c1	-	-	23647	-	-	-
Cc1ccc(NC(=O)c2oc3ccccc3c2NC(=O)c2ccc3c(c2)OCO3)cc1	-	-	20506	-	-	-
O=C(Nc1cc(Sc2nc3ccccc3s2)cc([N+](=O)[O-])c1)c1ccccc1	-	-	-	-	-	-
COc1ccc(-c2nc3cc(C)c(Br)c(C)n3c2CC(C)(C)C)cc1OC	-	-	-	.	.	-
CS(=O)(=O)Nc1ccc(C(=O)N2CCN(c3ccccc3)CC2)cc1	-	-	22316	-	-	-
Cn1c(=O)c([N+](=O)[O-])c(NCC2CCCO2)c2ccccc21 (stereo not drawn)	-	-	-	-	-	-
CN(C)c1nc(N)c([N+](=O)[O-])c(NCC2CCCO2)n1 (stereo not drawn)	-	-	-	-	-	-
O=C(Nc1ccccc1C(=O)O)c1cc(S(=O)(=O)N2CCCCCC2)ccc1Cl	-	-	-	-	-	-
COc1ccc(C(CNC(=O)c2ccc(Cl)c(S(=O)(=O)N3CCCC3)c2)N2CCCC2)cc1 (stereo not drawn)	-	-	30581	-	-	-
CCCn1nnnc1NCc1ccc(N2CCCC2)cc1	-	-	17311	-	-	-
COc1ccc(-c2sc3ccccc3c2C#CCO)cc1	-	-	-	-	31	-
O=C(CSc1ncnc2nc[nH]c12)NCCc1ccccc1	-	-	-	-	-	-
CC(=O)N(CC(C)C(=O)O)c1c(I)cc(I)c(N)c1I (stereo not drawn)	-	-	-	-	-	-
N[C@@H](Cc1c[nH]c2ccccc12)c1nnc(SCc2ccc(F)cc2)o1	?	-	24676	-	-	-
CCCN(CCC)C(=O)CC(c1ccccc1)c1cc(Br)ccc1O (stereo not drawn)	-	-	22655	-	-	-
COc1ccccc1N1CCN(CCN2C(=O)CC(=C3c4ccccc4-c4ccccc43)C2=O)CC1	.	.	.	-	.	.
CC(NC(=O)CSc1ncnc2nc[nH]c12)c1ccccc1 (stereo not drawn)	-	-	21770	-	-	-
O=C(N1CCN(c2cccc(Cl)c2)CC1)C1(S(=O)(=O)c2ccc(Cl)cc2)CC1	-	-	-	-	83	-
O=C(Nc1cccnc1)c1ccc(S(=O)(=O)c2ccccc2)cc1	-	-	-	-	-	-
C=C1[C@H](C)CN[C@H]1CCO	-	-	-	-	-	-
COc1ccc(-c2cc(C(=O)N/N=C/c3cccnc3)c3cc(C)cc(C)c3n2)cc1	-	-	-	-	-	-
Cc1cc(C(=O)N2CCN(C(c3ccccc3)c3ccccc3)CC2)no1	-	-	23268	-	-	-
SMILES	BoNT-A LC inh2	Anthrax LF prot	Autofluor counter	MazF activator	PfHsp40 rescue	BoNT F protease
COc1cc(-c2ccc3c(=O)c4ccccc4sc3c2)cc(OC)c1OC	-	-	-	-	-	-
Cc1cccc2sc(NNC(=O)c3ccc(S(=O)(=O)N4CC(C)CC(C)C4)cc3)nc12 (stereo not drawn)	-	-	-	-	285	-
CCCc1cc(=O)oc2cc(C)cc(OCc3nn[nH]n3)c12	-	-	-	-	-	-
CCOC(=O)c1c(C)n(C)c2ccc(O)c(S(=O)(=O)c3ccccc3)c12	-	-	24053	-	-	-
CC1CCCCC1NC(=O)c1cn(C)c2ccc(S(=O)(=O)N3CCCC3)cc2c1=O (stereo not drawn)	?	-	20217	-	-	-
Cn1c(Cn2nnc(-c3ccccc3)n2)nnc1SCc1ccccc1Cl	?	-	16202	-	-	-
CCc1ccc(C(=O)Nc2ccc3c(c2)n(C)c(=O)n3C)cc1	-	-	-	-	-	-
Cc1c(NC(=O)c2cc(-c3ccc4c(c3)OCO4)on2)c(=O)n(-c2ccccc2)n1C	-	-	-	-	-	-
Cc1ccccc1NC(=O)c1ccc(C)c(S(=O)(=O)Nc2ccccn2)c1	-	-	18024	-	-	-
CCOC(=O)CCc1ccc(NC(=O)/C=C/c2ccc([N+](=O)[O-])o2)cc1	-	-	-	-	-	-
CC1CCCCN1CCNS(=O)(=O)c1ccc2c(c1)oc(=O)n2C (stereo not drawn)	?	-	22199	-	-	-
CCOC(=O)c1c(C)[nH]c(C)c1C(=O)CSc1ncccn1	-	-	21577	-	-	-
CCC(C)c1ccc(NC(=O)CC(C)=O)cc1 (stereo not drawn)	?	-	22794	-	-	-
CCOC(=O)C1(S(=O)(=O)c2ccc(Cl)cc2)CCN(Cc2ccc(C)cc2)CC1	-	-	20535	-	-	-
Nc1nonc1-n1nnc(C(=O)N/N=C/c2ccc(Cl)cc2Cl)c1CN1CCOCC1	-	-	-	124	-	-
CCCS(=O)(=O)N1CCCC(c2nc(-c3ccc(OC)cc3)no2)C1 (stereo not drawn)	-	-	-	-	-	-
Cc1nn(Cc2ccccc2)c(C)c1NC(=O)c1cccs1	-	-	-	-	-	-
Cc1cc(C)c(COc2ccc(/C=N/n3c(C)n[nH]c3=S)cc2)c(C)c1	-	-	-	-	-	-
COCCNC(=O)COc1cc(=O)n(C)c2ccccc12	-	-	16570	-	-	-
Cc1ccccc1-c1nc(CN2CCC(C(=O)NCCCN3CCOCC3)CC2)c(C)o1	?	-	26327	-	-	-
CC(C)(C)S(=O)(=O)N1Cc2ccc(CO)cc2[C@H]1CCO	-	-	-	-	-	-
CCCCCCn1c(=O)n2n(c1=O)C[C@]1(OC(=O)NC3CC3)CN(S(=O)(=O)c3ccc(C)cc3)C[C@]1(O)C2	-	-	-	-	.	-
CN(C)c1ccc(NC(=O)c2ccc3nsnc3c2)cc1	?	-	22463	-	-	-
O=C(NNc1cccc([N+](=O)[O-])c1)/C(=C\c1cccnc1)NC(=O)c1ccccc1	-	-	-	-	-	?
Cc1ccc(C23CC4CC(CC(NC(=O)NC(C)(C)CO)(C4)C2)C3)cc1	-	-	22797	-	-	-
SMILES	BoNT-A LC inh2	Anthrax LF prot	Autofluor counter	MazF activator	PfHsp40 rescue	BoNT F protease
CSc1nc2[nH]c(=O)[nH]c2c(=O)[nH]1	-	-	-	-	-	-
COc1cc(CCC(=O)Nc2cc(S(=O)(=O)N3CCOCC3)ccc2OC(C)C)cc(OC)c1OC	-	-	-	-	.	-
Nc1c(C(=O)Nc2ccc(S(=O)(=O)N3CCCC3)cc2)sc2nc3ccc(OC(F)(F)F)cc3cc12	-	-	-	401.6	-	-
O=C(c1cccn2c(=O)c3cc(Cl)ccc3nc12)N1CCN(Cc2ccc3c(c2)OCO3)CC1	-	-	16508	-	-	-
CCc1nnc(SCC(=O)N2CCCC(N3CCN(c4ccccc4C)CC3)C2)o1 (stereo not drawn)	-	-	-	-	-	-
CCOC(=O)c1sc(N)nc1-c1ccccc1	-	-	-	-	94	-
Cc1cc(C)c(OCC(=O)N(Cc2ccc(N(C)C)cc2)C2CCS(=O)(=O)C2)c(C)c1 (stereo not drawn)	-	-	-	-	-	?
CCN(CC)CCN(C(=O)c1cc2c(ccc3ccccc32)oc1=O)c1nc2cc3c(cc2s1)OCCO3	-	-	-	-	-	-
Cn1cc(C(=O)NC2CCCCC2)c(=O)c2cc(S(=O)(=O)N3CCCC3)ccc21	-	-	-	-	-	-
COc1ccc(NC(=O)NCc2ccncc2)c(OC)c1	?	-	22838	-	-	-
